# Assay outcomes deposited in PubChem by National Center for Advancing Translational Sciences (NCATS).
# Sampled rows, rich in hits. Any-hit rate of the full collection: about 2.8%.
# GLP-1R inv ag – GLP-1 receptor (human) inverse agonism. HEK293 GLP-1R CRE-luciferase, luminescence, 24 h; GLP-1R form is constitutively active. Potency, µM (doses to about 38.3 µM), inactives show at the highest dose activity change, negative = inhibition, actives largely listed as inhibitors. actives 1.6% (n = 410,000). AID 624417; also: % is scaled to controls: 0 for no effect and ±100 for the full control effect; nearly all actives have a fitted effect of over 55% in size
# Target sequence (P43220 whole entry, looked up): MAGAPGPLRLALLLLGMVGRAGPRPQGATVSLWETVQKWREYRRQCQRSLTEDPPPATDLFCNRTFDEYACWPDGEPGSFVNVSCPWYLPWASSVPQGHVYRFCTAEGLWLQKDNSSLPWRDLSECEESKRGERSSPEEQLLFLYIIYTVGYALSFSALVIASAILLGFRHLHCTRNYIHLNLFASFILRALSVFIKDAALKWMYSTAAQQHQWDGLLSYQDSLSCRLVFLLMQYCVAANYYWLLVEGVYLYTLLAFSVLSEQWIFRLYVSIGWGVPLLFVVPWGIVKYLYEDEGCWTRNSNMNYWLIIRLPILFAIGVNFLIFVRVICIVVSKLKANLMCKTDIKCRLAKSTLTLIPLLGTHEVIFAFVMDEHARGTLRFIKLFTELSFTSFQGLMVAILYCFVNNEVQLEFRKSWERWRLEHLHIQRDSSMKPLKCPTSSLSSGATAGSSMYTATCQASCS
#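 GLP-1R inverse agonism mode: basal reporter luminescence in engineered HEK293 cells measured after one day of compound exposure at 37 deg C, with a 12 min room-temperature detection step.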
# Mito fusion act – blocks mitochondrial division or promotes mitochondrial fusion | Potency, µM (highest dose often 46.1 µM), inactives show at the highest dose growth rescue (activation), most hits filed as activators | actives 0.23% (n = 320,000) | S. cerevisiae fusion-defective mutant growth rescue, CellTiterGlo 48 h; also: % of control where 0% means no effect; nearly all actives have a fitted effect of over 45% in size
#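 Compounds are tested for their ability to restore growth of mitochondrial fusion-defective yeast strains at non-permissive 37C in YPEG medium over 48 hours. Viability is quantified by luciferase luminescence.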
# GLP-1R agonist – GLP-1 receptor (human) agonism | HEK293 GLP-1R CRE-luciferase, luminescence, 4-6 h; cells express a hypersensitive GLP-1R form | Potency, µM (doses to about 45.6 µM), for inactives: at the top dose activation, hits mostly activators | AID 624172 | actives 0.007% (n = 380,000); also: % of control where 0% means no effect
# GLP1R cytotox – cytotoxic in the GLP-1 receptor inverse agonist counter-screen; HEK293 cAMP-luciferase reporter cells, luminescence, 24 h; Potency, µM (doses to about 38.3 µM), inactives show at the top dose activity change, negative = inhibition, hits mostly inhibitors; actives 0.13% (n = 410,000);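 also: loss of luciferase light is scored as toxicity; % is scaled to controls: 0 for no effect and ±100 for the full control effect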
#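 Luminescence readout: signal drop marks cytotoxicity. Plated cells grew 12 h at 37 °C, 5% CO2, received 23 nL compound for 24 h, then got luciferase reagent, read after 12 min at RT.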
# BRCA1 expr act – increases BRCA1 expression; actives 1.1% (n = 380,000); MCF7-BRCA1-FFLuc reporter, luminescence, 48 h; response scale: scaled: vehicle 0%, 10 µM genistein 100%; Potency, µM (titrated, usually from 46.1 µM), for inactives: top-dose activation, most hits filed as activators; AID 624202; also: nearly all actives have a fitted effect of over 80% in size
#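 Luminescence from a BRCA1-driven firefly luciferase in MCF7 cells was read after 48 h compound exposure at 37 C. Data normalized against DMSO and a 10microM genistein activation control, then curve-fitted across the titration.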
# The depositor's hits bear a star; u = inconclusive; x = not tested or not shown; [ ] = remark or other dose. Calls follow the shape of the dose curve; as a rule, active = well fitted curve in the direction sought with a large enough effect; inconclusive = small, poorly fitted or top-dose-only effect, or another doubt; inactive = no such curve, though single readings can be large; an effect the other way counts as inactive or inconclusive. Potency is read from the fitted curve at half-maximal effect.
SMILES,GLP-1R inv ag,Mito fusion act,GLP-1R agonist,GLP1R cytotox,BRCA1 expr act
COc1ccccc1C(=O)NCCC(=O)Nc1ccc(OC(F)(F)F)cc1,u,-17%,15%,-3%,-44%
CCCC[C@@H]1CC2=C(C(=O)OC(C)(C)O2)[C@H](c2ccc(C(C)C)cc2)O1,u,x,-4%,3%,-1%
Cc1csc(SCC(=O)Nc2nc3ccccc3s2)n1,3%,-3%,1%,-9%,2.8µM*
C=CC(=O)N1C/C(=C/c2ccc(Cl)cc2)C(=O)/C(=C\c2ccc(Cl)cc2)C1,u,x,-2%,3.2µM*,-84%
Cc1ccc(CN(Cc2ccco2)C(=S)NCC(=O)NC2CC2)cc1,-22%,5%,5%,-1%,-7%
C[C@@H]1CC=C[C@@H]2[C@H]1C(=O)N(Cc1ccccc1)[C@H]2c1ccccc1Br,-11%,x,1%,1%,-18%
O=C(NC12CC3CC(CC(C3)C1)C2)N1CCC(n2nnc3ccccc32)CC1,3%,0%,-1%,2%,-44%
Cc1ccc(C)c(CN2C(=O)c3ccccc3S(=O)c3ccc(C(=O)N4CCN(c5ccccn5)CC4)cc32)c1 (centres undefined),2.2µM*,1%,14%,-10%,-33%
Cc1ccc(-n2nc(C)cc2Nc2ncc(Cl)cc2Cl)cc1,u,-2%,22%,8%,-13%
CN1CCN(c2ccc(Cl)cc2NC(=O)c2ccc(=O)n(C)n2)CC1,10µM*,-6%,-3%,3%,-20%
COc1ccc(CCn2nnnc2C2(c3ccc(C)cc3)CC2)cc1,x,21µM*,x,x,x
COc1ccc(OC)c(NS(=O)(=O)c2ccc(-n3cccn3)cc2)c1,u,x,0%,-12%,-56%
CN(C)C(=O)N1CCC(C(=O)NCc2ccc(F)cc2Cl)CC1,-24%,-3%,-1%,2%,-6%
O=C(NCc1ccc2c(c1)OCO2)c1ccc2c(c1)N(Cc1cccc(Cl)c1)C(=O)c1ccccc1S2,-5%,x,x,3%,-8%
CCN1C(=O)[C@@H]2[C@@H](c3ccc(-c4ccc(C(C)=O)cc4)cc3)N3CCCC[C@@]3(C(=O)OC)[C@@H]2C1=O,3%,29%,-1%,0%,0%
O=C(Nc1ccccc1)c1ccc(-c2ccc(Br)cc2)o1,u,16µM*,1%,0%,45%
NNC(=O)CC1NCCN(Cc2ccccc2)C1=O (centres undefined),5%,-2%,0%,-2%,-1%
O=C(COc1ccccc1)NCC(=O)N/N=C/c1cc(Br)ccc1OCc1ccccc1,u,18µM*,7%,u,-24%
CCOc1ccc(-c2ccc(SCc3ccccn3)nn2)cc1,17%[7.66 µM],1%,5%,7%[7.66 µM],4.5µM*
Cc1ccc(-c2cc(C(=O)N/N=C/C=C/c3ccccc3)n[nH]2)s1,u,16µM*,-2%,-24%,-5%
Nc1c(C(=O)N2CCCC2)sc2nc3c(cc12)CCCCCC3,-18%[7.66 µM],-3%,2%,0%[7.66 µM],4.5µM*
COc1ccccc1OCC(O)Cn1c(=N)n(Cc2ccccc2)c2ccccc21 (centres undefined),u,6%,6%,u,-76%
Cn1c2ccccc2c(=O)c2ccc(C#Cc3ccc(N)cc3)cc21,-25%,7%,16%,35%,49%
O=C1c2ccccc2S(=O)(=O)N1CC1CC(c2ccc(Cl)cc2)=NO1 (centres undefined),4%,16µM*,-8%,5%,3.2µM*
Cc1cc(C)nc(SC2c3cccc4cccc(c34)C2NS(=O)(=O)c2ccccc2)n1 (centres undefined),u,20µM*,-2%,6%,-59%
SMILES,GLP-1R inv ag,Mito fusion act,GLP-1R agonist,GLP1R cytotox,BRCA1 expr act
COCCn1c(COc2ccc(C)cc2)nc2ccccc21,u,-7%,7%,-5%,11µM*
O=C(Nc1ccc(F)cc1F)NC1CCN(Cc2c(F)cccc2Cl)CC1,8.9µM*,5%,10%,-2%,-21%
Cc1cc(C)c2nc(N(CCCN(C)C)C(=O)c3ccc4c(c3)CCCC4)sc2c1,4.5µM*,-12%,-10%,u,-85%
Cc1cc(C)nc(N/N=C/c2ccccc2OCc2cccc(Br)c2)n1,3.5µM*,3%,7%,4µM*,-90%
Cc1cc(N2CCCCC2)nc2ccc(NC(=O)CCC(=O)NCCC(C)C)cc12,0%,-1%,9%,-9%,u
CC(O)C(NS(=O)(=O)c1ccc(Cl)cc1)C(=O)OCC(=O)c1c[nH]c2ccccc12 (centres undefined),5.6µM*,-6%,8%,-14%,-43%
Cc1ccc(OCC(=O)N(Cc2ccco2)Cc2ccc(C)o2)cc1,u,x,x,2%,x
N/C(=N\O)c1ccc(N2CCN(c3ncccc3C(F)(F)F)CC2)nc1,-19%,-2%,22%,u,3.5µM*
Fc1ccc(-c2nc3ccc(Br)cn3c2Cc2ccccc2)cc1,8.9µM*,x,17%,-13%,5%
CC1C/C(=N\NC(=O)CCc2ccc(S(=O)(=O)N3CCOCC3)cc2)CC(C)(C)C1 (centres undefined),10%,-7%,4%,70%,-2%
CCOC(=O)C(=NCC1CCCO1)NNc1cc(Cl)ccc1Cl (centres undefined),11µM*,3%,20%,5%,-6%
CCOc1ccc(Sc2cc(C(=O)NCc3ccc(C)cc3)c3ccccc3n2)cc1,6%,x,x,24%,x
Cc1ccc(S(=O)(=O)c2nc(-c3ccccc3Cl)oc2N2CCCCCC2)cc1,u,x,x,0%,x
CCOC(=O)Cn1c(=O)c(F)cn(Cc2ccc(OC)c([N+](=O)[O-])c2)c1=O,5%,0%,-12%,-4%,-29%
CC(=O)Nc1ccc(-c2ccnc3c2CC(C(=O)NCc2cccc(Cl)c2)O3)cc1 (centres undefined),3.5µM*,x,u,u,-33%
CC(C)[C@H](NC(=O)OCc1ccccc1)C(=O)OCC(=O)NCc1ccco1,u,x,3%,-4%,-4%
CCOc1cc(/C=N/O)ccc1OCc1ccc([N+](=O)[O-])cc1,10%,22%,11%,-10%,9%
O=C(CN1CCCC1)Nc1ccc(NC(=O)Nc2ccccc2Cl)cc1,u,1%,13%,-5%,11µM*
O=c1c2ccccc2ncn1-c1ccc(Cl)cc1[N+](=O)[O-],u,5%,4%,-5%,29%
COc1cc2nc(N3CCN(C)CC3)nc(NC(C)C)c2cc1OC,x,x,x,x,4%
CC(=O)c1ccc(OCc2cc(C(=O)N(C)Cc3nc4c(C)cccc4[nH]3)no2)cc1,1%,0%,1%,7%,-19%
CN(C)CCCN(C(=O)c1ccco1)c1nc(-c2ccc(Cl)cc2)cs1,u,2%,11%,u,35%
Cc1ccnc(NC(=O)CCC(=O)c2cccs2)c1,5.6µM*,-3%,-5%,3%,-45%
O=C(COc1ccc(Cl)cc1Br)NC(=O)NC1CCCC1,10µM*,23%,2%,-3%,13µM*
CCc1ccc(-c2ccc(SCc3ccccn3)nn2)cc1,u,u,12%,-9%,5µM*
